Experiments:
Test in all cases: SELEX-seq (CSI, HT-SELEX, round 3); SELEX-seq: 1x PBS (10 mM phosphate, 137 mM NaCl, 2.7 mM KCl) pH 7.6, 2.5 mM DTT, 50 ng/ul poly dI-dC, 0.1% BSA, 50 nM biotinylated bZIP (1:3 with partner for heterodimers), 100 nM library, room temperature, 1 h, 3 rounds; high values mean tight binding
Settings in all cases: protein: recombinant;recombinant; copies: 1;1; dsDNA, one strand shown
ATF3;CEBPG = molecular target: T1, ATF3;CEBPG (Homo sapiens;Homo sapiens, UniProt P18847;P53567 77-150;52-130, |)
T1 sequence 1: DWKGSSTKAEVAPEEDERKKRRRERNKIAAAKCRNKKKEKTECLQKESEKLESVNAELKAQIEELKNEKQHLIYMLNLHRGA
T1 sequence 2: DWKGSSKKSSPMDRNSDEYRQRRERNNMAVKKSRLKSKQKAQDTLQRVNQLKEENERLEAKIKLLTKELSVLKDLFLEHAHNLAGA

ATF3;CEBPA = ATF3;CEBPA (Homo sapiens;Homo sapiens, UniProt P18847;P49715 77-150;273-345, |)
JUN;CEBPG = JUN;CEBPG (Homo sapiens;Homo sapiens, UniProt P05412;P53567 243-316;52-130, |)
JUN;CEBPA = JUN;CEBPA (Homo sapiens;Homo sapiens, UniProt P05412;P49715 243-316;273-345, |)
BATF3;CEBPG = molecular target: T2, BATF3;CEBPG (Homo sapiens;Homo sapiens, UniProt Q9NR55;P53567 26-99;52-130, |)
T2 sequence 1: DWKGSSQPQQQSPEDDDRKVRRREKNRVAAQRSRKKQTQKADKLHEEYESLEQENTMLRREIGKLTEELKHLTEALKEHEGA
T2 sequence 2: T1 sequence 2

BATF3;CEBPA = BATF3;CEBPA (Homo sapiens;Homo sapiens, UniProt Q9NR55;P49715 26-99;273-345, |)
ATF3;ATF3 = molecular target: T3, ATF3;ATF3 (Homo sapiens;Homo sapiens, UniProt P18847;P18847 77-150;77-150, |)
T3 sequence 1: T1 sequence 1
T3 sequence 2: T1 sequence 1

JUNB;CEBPA = JUNB;CEBPA (Homo sapiens;Homo sapiens, UniProt P17275;P49715 259-332;273-345, |)
BATF;CEBPG = molecular target: T4, BATF;CEBPG (Homo sapiens;Homo sapiens, UniProt Q16520;P53567 17-90;52-130, |)
T4 sequence 1: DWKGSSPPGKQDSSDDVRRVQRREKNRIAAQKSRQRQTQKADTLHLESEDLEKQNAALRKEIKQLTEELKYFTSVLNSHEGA
T4 sequence 2: T1 sequence 2

FOSL1;CEBPG = molecular target: T5, FOSL1;CEBPG (Homo sapiens;Homo sapiens, UniProt P15407;P53567 96-169;52-130, |)
T5 sequence 1: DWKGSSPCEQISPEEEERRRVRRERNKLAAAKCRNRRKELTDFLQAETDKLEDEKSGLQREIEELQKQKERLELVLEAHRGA
T5 sequence 2: T1 sequence 2

FOS;CEBPG = FOS;CEBPG (Homo sapiens;Homo sapiens, UniProt P01100;P53567 128-201;52-130, |)
CEBPG;CEBPG = molecular target: T6, CEBPG;CEBPG (Homo sapiens;Homo sapiens, UniProt P53567;P53567 52-130;52-130, |)
T6 sequence 1: T1 sequence 2
T6 sequence 2: T1 sequence 2

CEBPA;CEBPA = CEBPA;CEBPA (Homo sapiens;Homo sapiens, UniProt P49715;P49715 273-345;273-345, |)
JUN;ATF3 = JUN;ATF3 (Homo sapiens;Homo sapiens, UniProt P05412;P18847 243-316;77-150, |)
JUN;JUN = JUN;JUN (Homo sapiens;Homo sapiens, UniProt P05412;P05412 243-316;243-316, |)
ATF4;CEBPG = ATF4;CEBPG (Homo sapiens;Homo sapiens, UniProt P18848;P53567 269-346;52-130, |)
ATF4;CEBPA = ATF4;CEBPA (Homo sapiens;Homo sapiens, UniProt P18848;P49715 269-346;273-345, |)
ATF4;ATF4 = ATF4;ATF4 (Homo sapiens;Homo sapiens, UniProt P18848;P18848 269-346;269-346, |)
BATF3;ATF3 = molecular target: T7, BATF3;ATF3 (Homo sapiens;Homo sapiens, UniProt Q9NR55;P18847 26-99;77-150, |)
T7 sequence 1: T2 sequence 1
T7 sequence 2: T1 sequence 1

BATF3;ATF4 = BATF3;ATF4 (Homo sapiens;Homo sapiens, UniProt Q9NR55;P18848 26-99;269-346, |)

Sequence of BATF3;CEBPA (P49715 other isoform, or with tags, fused parts or gaps |): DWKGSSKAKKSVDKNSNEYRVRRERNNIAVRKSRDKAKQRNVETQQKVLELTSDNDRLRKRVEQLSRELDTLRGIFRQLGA
Sequence of CEBPA;CEBPA (P49715 other isoform, or with tags, fused parts or gaps |, chain 1 of 2): as the sequence (P49715 other isoform, or with tags, fused parts or gaps |) above
Sequence of CEBPA;CEBPA (P49715 other isoform, or with tags, fused parts or gaps |, chain 2 of 2): as the sequence (P49715 other isoform, or with tags, fused parts or gaps |) above
Sequence of ATF4;ATF4 (P18848 other isoform, or with tags, fused parts or gaps |, chain 1 of 2): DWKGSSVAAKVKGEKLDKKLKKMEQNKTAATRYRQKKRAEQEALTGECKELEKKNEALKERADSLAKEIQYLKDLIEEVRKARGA
Sequence of ATF4;ATF4 (P18848 other isoform, or with tags, fused parts or gaps |, chain 2 of 2): as the sequence (P18848 other isoform, or with tags, fused parts or gaps |, chain 1 of 2) above
Sequence of ATF4;CEBPG (P18848 other isoform, or with tags, fused parts or gaps |): as the sequence (P18848 other isoform, or with tags, fused parts or gaps |, chain 1 of 2) above
Sequence of ATF4;CEBPA (P18848 other isoform, or with tags, fused parts or gaps |, chain 1 of 2): as above
Sequence of ATF4;CEBPA (P49715 other isoform, or with tags, fused parts or gaps |, chain 2 of 2): as the sequence (P49715 other isoform, or with tags, fused parts or gaps |) above
Sequence of JUN;ATF3 (P05412 other isoform, or with tags, fused parts or gaps |): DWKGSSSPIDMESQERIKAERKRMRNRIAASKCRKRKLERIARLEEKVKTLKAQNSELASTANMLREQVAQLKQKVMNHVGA
Sequence of JUN;JUN (P05412 other isoform, or with tags, fused parts or gaps |, chain 1 of 2): as the sequence (P05412 other isoform, or with tags, fused parts or gaps |) above
Sequence of JUN;JUN (P05412 other isoform, or with tags, fused parts or gaps |, chain 2 of 2): as the sequence (P05412 other isoform, or with tags, fused parts or gaps |) above
Sequence of JUN;CEBPA (P05412 other isoform, or with tags, fused parts or gaps |, chain 1 of 2): as the sequence (P05412 other isoform, or with tags, fused parts or gaps |) above
Sequence of JUN;CEBPA (P49715 other isoform, or with tags, fused parts or gaps |, chain 2 of 2): as the sequence (P49715 other isoform, or with tags, fused parts or gaps |) above
Sequence of JUNB;CEBPA (P17275 other isoform, or with tags, fused parts or gaps |, chain 1 of 2): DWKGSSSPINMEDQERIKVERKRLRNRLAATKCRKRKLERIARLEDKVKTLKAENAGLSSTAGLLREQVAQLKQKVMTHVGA
Sequence of JUNB;CEBPA (P49715 other isoform, or with tags, fused parts or gaps |, chain 2 of 2): as the sequence (P49715 other isoform, or with tags, fused parts or gaps |) above
Sequence of FOS;CEBPG (P01100 other isoform, or with tags, fused parts or gaps |): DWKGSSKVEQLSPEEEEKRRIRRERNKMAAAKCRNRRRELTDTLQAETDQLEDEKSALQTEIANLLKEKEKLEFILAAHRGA

Row | Sequence | binding signal (ATF3;CEBPG) | binding signal (ATF3;CEBPA) | binding signal (JUN;CEBPG) | binding signal (JUN;CEBPA) | binding signal (BATF3;CEBPG) | binding signal (BATF3;CEBPA) | binding signal (ATF3;ATF3) | binding signal (JUNB;CEBPA) | binding signal (BATF;CEBPG) | binding signal (FOSL1;CEBPG) | binding signal (FOS;CEBPG) | binding signal (CEBPG;CEBPG) | binding signal (CEBPA;CEBPA) | binding signal (JUN;ATF3) | binding signal (JUN;JUN) | binding signal (ATF4;CEBPG) | binding signal (ATF4;CEBPA) | binding signal (ATF4;ATF4) | binding signal (BATF3;ATF3) | binding signal (BATF3;ATF4)
1 | ATGACGTCAT | 0.268 relative CSI intensity (max = 1) | 1 relative CSI intensity (max = 1) | 0.705 relative CSI intensity (max = 1) | 1 relative CSI intensity (max = 1) | 0.108 relative CSI intensity (max = 1) | 0.0986 relative CSI intensity (max = 1) | 1 relative CSI intensity (max = 1) | 0.0515 relative CSI intensity (max = 1) | 0.12 relative CSI intensity (max = 1) | 0.43 relative CSI intensity (max = 1) | 0.508 relative CSI intensity (max = 1) | 0.00362 relative CSI intensity (max = 1) | 0.015 relative CSI intensity (max = 1) | 0.367 relative CSI intensity (max = 1) | 1 relative CSI intensity (max = 1) | 0.465 relative CSI intensity (max = 1) | 0.584 relative CSI intensity (max = 1) | 1 relative CSI intensity (max = 1) | 0.146 relative CSI intensity (max = 1) | 0.748 relative CSI intensity (max = 1)
2 | ATGACGGAAT | 0.0128 relative CSI intensity (max = 1) | 0.105 relative CSI intensity (max = 1) | 0.0184 relative CSI intensity (max = 1) | 0.00425 relative CSI intensity (max = 1) | 0.00179 relative CSI intensity (max = 1) | – | 0.00639 relative CSI intensity (max = 1) | 0.00413 relative CSI intensity (max = 1) | 0.00661 relative CSI intensity (max = 1) | – | 0.0215 relative CSI intensity (max = 1) | – | – | 0.0994 relative CSI intensity (max = 1) | 0.0116 relative CSI intensity (max = 1) | 0.0162 relative CSI intensity (max = 1) | 0.133 relative CSI intensity (max = 1) | – | 0.00122 relative CSI intensity (max = 1) | 0.00174 relative CSI intensity (max = 1)
3 | ATGACGCAAT | 1 relative CSI intensity (max = 1) | 0.754 relative CSI intensity (max = 1) | 1 relative CSI intensity (max = 1) | 0.7 relative CSI intensity (max = 1) | 0.954 relative CSI intensity (max = 1) | 0.595 relative CSI intensity (max = 1) | 0.0322 relative CSI intensity (max = 1) | 1 relative CSI intensity (max = 1) | 0.678 relative CSI intensity (max = 1) | 1 relative CSI intensity (max = 1) | 0.92 relative CSI intensity (max = 1) | 0.307 relative CSI intensity (max = 1) | 0.292 relative CSI intensity (max = 1) | 0.267 relative CSI intensity (max = 1) | 0.0387 relative CSI intensity (max = 1) | 1 relative CSI intensity (max = 1) | 0.929 relative CSI intensity (max = 1) | – | 0.00445 relative CSI intensity (max = 1) | 0.00858 relative CSI intensity (max = 1)
4 | CCTGACGTCA | 0.0196 relative CSI intensity (max = 1) | 0.18 relative CSI intensity (max = 1) | – | 0.00973 relative CSI intensity (max = 1) | 0.00277 relative CSI intensity (max = 1) | 0.00253 relative CSI intensity (max = 1) | 0.0945 relative CSI intensity (max = 1) | 0.00467 relative CSI intensity (max = 1) | 0.0162 relative CSI intensity (max = 1) | – | 0.0189 relative CSI intensity (max = 1) | – | – | 0.177 relative CSI intensity (max = 1) | 0.0544 relative CSI intensity (max = 1) | 0.0346 relative CSI intensity (max = 1) | 0.127 relative CSI intensity (max = 1) | 0.0219 relative CSI intensity (max = 1) | 0.0499 relative CSI intensity (max = 1) | 0.0241 relative CSI intensity (max = 1)
5 | ATGATGCAAT | 0.538 relative CSI intensity (max = 1) | 0.655 relative CSI intensity (max = 1) | 0.445 relative CSI intensity (max = 1) | 0.679 relative CSI intensity (max = 1) | 0.78 relative CSI intensity (max = 1) | 0.725 relative CSI intensity (max = 1) | 0.00513 relative CSI intensity (max = 1) | 0.927 relative CSI intensity (max = 1) | 0.553 relative CSI intensity (max = 1) | 0.498 relative CSI intensity (max = 1) | 0.64 relative CSI intensity (max = 1) | 0.133 relative CSI intensity (max = 1) | 0.124 relative CSI intensity (max = 1) | 0.136 relative CSI intensity (max = 1) | 0.00263 relative CSI intensity (max = 1) | 0.965 relative CSI intensity (max = 1) | 1 relative CSI intensity (max = 1) | – | 0.00189 relative CSI intensity (max = 1) | 0.00441 relative CSI intensity (max = 1)
6 | ATGACGTAAT | 0.53 relative CSI intensity (max = 1) | 0.606 relative CSI intensity (max = 1) | 0.246 relative CSI intensity (max = 1) | 0.286 relative CSI intensity (max = 1) | 0.306 relative CSI intensity (max = 1) | 0.226 relative CSI intensity (max = 1) | 0.196 relative CSI intensity (max = 1) | 0.144 relative CSI intensity (max = 1) | 0.22 relative CSI intensity (max = 1) | 0.318 relative CSI intensity (max = 1) | 0.482 relative CSI intensity (max = 1) | 0.0508 relative CSI intensity (max = 1) | 0.0784 relative CSI intensity (max = 1) | 0.313 relative CSI intensity (max = 1) | 0.091 relative CSI intensity (max = 1) | 0.652 relative CSI intensity (max = 1) | 0.695 relative CSI intensity (max = 1) | 0.00204 relative CSI intensity (max = 1) | 0.0292 relative CSI intensity (max = 1) | 0.048 relative CSI intensity (max = 1)

Source: paper PMC5349851, “Combinatorial bZIP dimers display complex DNA-binding specificity landscapes”
